± gives the standard deviation.
Columns and labels:
Details in all cases: modulator concentration 10 µM
[1] = test system: RAW-Dual (murine macrophage reporter line); assay: NF-kB reporter (SEAP) activity fold change vs agonist alone; higher = enhanced NF-kB activity
How it was run: (§1)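 RAW-Dual murine macrophage reporter cells were seeded at 50 000 per well in 384-well plates and pre-incubated 1 hour at 37 °C with compound pin-transferred to 10 μM final. After 1 hour, a PRR agonist was added and cells incubated overnight. Supernatant NF-κB (SEAP, QUANTI-Blue, 620 nm absorbance) and IRF (Lucia luciferase, QUANTI-Luc, luminescence) signals were divided by the mean agonist-only control on the same plate to give fold change. Two replicate plates were averaged, with errors by propagation.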

[2] = test system: RAW-Dual (murine macrophage reporter line); assay: IRF reporter (Lucia luciferase) activity fold change vs agonist alone; higher = enhanced IRF activity
How it was run: as §1

[3] = test system: RAW-Dual (murine macrophage reporter line); assay: viability score (confluency relative to resting cells, overnight) (fraction); higher = more viable, active = viable (0.7 or more)
How it was run: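 Compound was added at a final 10 μM to RAW-Dual macrophages in 384-well plates and left overnight. Confluency was imaged with IncuCyte, and two masks were generated in IncuCyte software over all imaged wells. Each viability score is confluency relative to resting cells, and a compound met the cutoff only when both masks were above 70% of resting cells.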

[4] = agonist: CpG ODN 1826 0.5 ug/mL

Structure (SMILES) | NF-kB reporter [1, 4] | NF-kB reporter ([1]; agonist: LPS 0.1 ug/mL) | NF-kB reporter ([1]; agonist: MPLA […]) | IRF reporter ([2]; agonist: 3'3'-cGAMP 10 ug/mL) | IRF reporter ([2]; agonist: LPS 0.1 ug/mL) | IRF reporter ([2]; agonist: MPLA […]) | viability score [3]
COC(=O)Nc1nc2cc(C(=O)c3ccccc3)ccc2[nH]1 | 1.96 ± 0.28 | 1.23 ± 0.23 | 1.31 ± 0.13 | 0.093 ± 0.0033 | 1.04 ± 0.19 | 1.6 ± 0.22 | 0.661 (inactive)
CCc1ccc2nc(NCCCN3CCOCC3)sc2c1 | 0.924 ± 0.057 | 1.02 ± 0.083 | 0.971 ± 0.058 | 0.866 ± 0.04 | 1.19 ± 0.27 | 1.3 ± 0.34 | 0.99 (active)
COC(=O)CNC(c1ccccc1)c1cc(Br)ccc1NC(=O)c1ccccc1Cl (stereo unspecified) | 0.675 ± 0.059 | 1.08 ± 0.092 | 0.963 ± 0.091 | 1 ± 0.037 | 1.78 ± 0.17 | 1.59 ± 0.16 | 1.01 (active)
CC1CN(C2=NC(=O)C(=Cc3ccc(-c4ccccc4Cl)o3)S2)CC(C)O1 (stereo unspecified) | 0.495 ± 0.054 | 0.841 ± 0.053 | 0.943 ± 0.089 | 0.813 ± 0.053 | 1.34 ± 0.12 | 1.44 ± 0.15 | 1.02 (active)
N=C1NC(=O)C(=Cc2ccc(-c3cccc(Cl)c3)o2)S1 | 0.688 ± 0.091 | 0.695 ± 0.048 | 1.77 ± 0.11 | 1.39 ± 0.11 | 1.17 ± 0.14 | 2.82 ± 0.65 | 0.932 (active)
CCOC(=O)C1CCN(C(=O)c2ccc(C#CC(C)(C)O)cc2)CC1 | 0.747 ± 0.063 | 0.845 ± 0.041 | 1.1 ± 0.1 | 0.91 ± 0.048 | 1.34 ± 0.077 | 1.46 ± 0.12 | 1.01 (active)
ON=C1ON=C(c2ccccc2)C1=NO | 0.867 ± 0.067 | 0.775 ± 0.038 | 0.875 ± 0.078 | 0.176 ± 0.0086 | 1.29 ± 0.078 | 1.42 ± 0.13 | 0.998 (active)
CN(C)C(CNC(=O)NCc1ccc(F)cc1)c1ccc2c(c1)CCO2 (stereo unspecified) | 0.838 ± 0.048 | 1.09 ± 0.092 | 1.04 ± 0.055 | 1.12 ± 0.064 | 1 ± 0.062 | 0.804 ± 0.12 | 0.994 (active)
O=C(Nc1nccs1)c1ccc2c(c1)C(=O)N(CC1CCCO1)C2=O (stereo unspecified) | 1.12 ± 0.11 | 0.919 ± 0.088 | 0.975 ± 0.028 | 0.997 ± 0.037 | 1.04 ± 0.054 | 1.14 ± 0.13 | 0.997 (active)
CCC1=C(C)CN(C(=O)NCCc2ccc(S(=O)(=O)NC(=O)N[C@H]3CC[C@H](C)CC3)cc2)C1=O | 1.08 ± 0.085 | 1.08 ± 0.062 | 1.03 ± 0.066 | 1.22 ± 0.23 | 0.95 ± 0.067 | 0.915 ± 0.14 | 0.996 (active)
CC(C)(C)c1ccc(C(=O)Nc2nc3ccc([N+](=O)[O-])cc3s2)cc1 | 1.06 ± 0.085 | 1.05 ± 0.072 | 1 ± 0.035 | 1.04 ± 0.23 | 0.986 ± 0.074 | 1.1 ± 0.11 | 1 (active)
O=C(OCCN1CCCCC1)c1ccc(O)cc1 | 1.01 ± 0.081 | 1.06 ± 0.07 | 1.03 ± 0.04 | 1.08 ± 0.077 | 1.03 ± 0.047 | 1.07 ± 0.18 | 1 (active)
O=C(Cn1ccnc1[N+](=O)[O-])NCCO [Prestw-649] | 1.09 ± 0.081 | 1.01 ± 0.12 | 1.05 ± 0.03 | 1.09 ± 0.16 | 0.982 ± 0.11 | 0.994 ± 0.15 | 1 (active)

Reference: the supplement of paper PMC10646978
